Screens: PubChem, Broad Institute
Rows were chosen to be rich in hits. Some 2.1% of all compounds tested hit in one or more screens of this group.
mut p53 react = mutant p53 pathway re-activators, primary screen, cell-based, SW480, luciferase, single point, HTS; SW480 PUMA-promoter luciferase, p53 mutant reactivation; activation, % at 9.98 µM; 28,000 compounds, 1.5% hits; AID 624151, 2012; in the data active = activation above about 52%
STK33 kin inh = STK33 kinase inhibitors, primary screen, biochemical, luminescence, ADP-Glo, MBP substrate; AID 2322, 2010; 27,000 compounds, 0.44% hits; inhibition, % at 12.5 µM; in the data active = inhibition above about 20%
ID4 binder = binders of human ID4 protein, primary screen, biochemical, small molecule microarray, single point | DNA-binding protein inhibitor ID-4 (Homo sapiens), P47928 | Flag-ID4 binding, fluorescence F/B | calls only | 31,000 compounds, 1.2% hits; call rule not given here;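 also: a binder raises fluorescence above local background on the spot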
Target sequence (P47928 whole entry, looked up): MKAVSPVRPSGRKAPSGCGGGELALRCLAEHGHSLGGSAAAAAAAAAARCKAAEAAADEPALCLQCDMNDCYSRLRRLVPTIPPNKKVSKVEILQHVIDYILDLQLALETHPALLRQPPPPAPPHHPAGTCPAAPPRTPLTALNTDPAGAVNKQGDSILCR
Of the large screens only hits and unclear results are named; the others gave an inactive call.

CCCCc1c(-c2ccc(O)cc2)[nH]c2nccnc12	STK33 kin inh 57.1 (no result: mut p53 react)
C[C@@H]1CCCCO[C@H](CN(C)C(=O)CCCN(C)C)[C@@H](C)CN([C@H](C)CO)C(=O)c2cc(NS(=O)(=O)c3ccccc3)ccc2O1	none
CC(=O)O[C@@H]1CC2C(C)(C)CCC[C@]2(CO)C2=C1C(=O)C(C(C)C)C(=O)C2=O (stereo partly drawn)	none (no result: mut p53 react)
CCC1=C/C(=C\N(C)c2ccccc2)C(=O)S1	mut p53 react 75.4 (no result: STK33 kin inh)
COc1ccc(N(CC(=O)Nc2cc(C)ccc2C)S(C)(=O)=O)cc1OC	none
O=C(NCc1ccco1)c1ccccc1NC(=O)C1COc2ccccc2O1 (stereo not drawn)	none
COc1cc([C@@H](O)[C@@H](CO[C@@H]2O[C@H](CO)[C@@H](O)[C@H](O)[C@H]2O)Oc2ccc(/C=C/CO)cc2OC)ccc1O	none (no result: ID4 binder)
Cc1cc(=O)oc2cc(OC(C)C(=O)Nc3sc4c(c3C#N)CCCC4)ccc12 (stereo not drawn)	none
Cc1ccc(-c2nc(SCC(=O)c3ccccc3)n[nH]2)cc1	none
CC1OC(OC2C(O)C(CO)OC(O[C@H]3CC[C@@]4(C)C(CC[C@]5(C)C4CC=C4C6CC(C)(C)CC[C@]6(C(=O)OC6OCC(OC7OCC(O)C(O)C7O)C(O)C6O)CC[C@]45C)C3(C)C)C2O)C(O)C(OC2OCC(O)(CO)C2O)C1O (stereo partly drawn)	none (no result: mut p53 react)
COc1ccc(C(=O)O)cc1S(=O)(=O)NCc1ccccc1	none
N#Cc1c(C(F)(F)F)cc(-c2ccco2)nc1SCC(=O)Nc1cccc(C(F)(F)F)c1	none
Cc1ccc2nc(-c3cccc(NC(=O)COc4ccc([N+](=O)[O-])cc4)c3)oc2c1	mut p53 react 72.3
C[C@@H]1CN([C@H](C)CO)C(=O)CCCn2nncc2CO[C@@H]1CN(C)Cc1ccc(Oc2ccccc2)cc1	ID4 binder active
O=C(O)/C=C/CCCCCCCC(=O)O	none (no result: mut p53 react)
COc1ccccc1NC(=O)N(C)C[C@@H]1OCc2cnnn2CCCC(=O)N([C@@H](C)CO)C[C@H]1C	ID4 binder active
COc1ccc(NC(=O)Cn2cnc3sc(-c4ccccc4)cc3c2=O)c([N+](=O)[O-])c1	none
COC(=O)c1cc(OC)c(OC)cc1NC(=O)COc1ccccc1F	none
Cc1ccc(-c2nnc(SCC(=O)Nc3c(C)cc(C)cc3C)o2)cc1	none
CN1/C(=C\C=C2\C(=O)Oc3ccccc3C2=O)C(C)(C)c2ccccc21	mut p53 react 105 (no result: STK33 kin inh)
Cc1csc(SCC(=O)Nc2ccc3c(c2)OCCO3)n1	mut p53 react 61
O=C(OCc1cccc(C(=O)c2ccccc2)c1)c1ccc(-c2nnc(-c3ccccc3)o2)cc1	mut p53 react 71.3
Cn1cnnc1SCC(=O)c1ccc2c(c1)OCCO2	none
CNC[C@@H]1OCCCC[C@H](C)Oc2ccc(NC(=O)Nc3ccc4c(c3)OCO4)cc2C(=O)N([C@@H](C)CO)C[C@@H]1C	ID4 binder active (no result: STK33 kin inh)
